# Literature values as cited in PubChem BioAssay AID977610.
# The whole screen tested about 3,600 compounds, of which about 3,600 (100%) were called active. No cut-off is given here; in the data, nearly all actives have Ki up to about 18000 µM. So high a share suggests a set chosen from earlier hits. The list shows a part of the results.
# Assay: PubChem AID 977610
# Conditions: PDB protein-ligand complexes, literature Ki
smiles,measurement,setting,value
Cc1ccc(C(=O)NC(=O)N[C@@H]2O[C@H](CO)[C@@H](O)[C@H](O)[C@H]2O)cc1,Ki,"protein: Oryctolagus cuniculus Glycogen Phosphorylase, PDB entry 2qlm",2.3 µM (active)
CC(C)c1ccc(CCC(=O)N[C@@H]2O[C@H](CO)[C@@H](O)[C@H](O)[C@H]2O)cc1,Ki,"protein: Glycogen phosphorylase, muscle form, PDB entry 4mic",4.98 µM (active)
O=C(CCc1ccc(-c2ccccc2)cc1)N[C@@H]1O[C@H](CO)[C@@H](O)[C@H](O)[C@H]1O,Ki,"protein: Glycogen phosphorylase, muscle form, PDB entry 4mhs",5.14 µM (active)
CC(C)c1ccc(C[C@@H](C)C(=O)N[C@@H]2O[C@H](CO)[C@@H](O)[C@H](O)[C@H]2O)cc1,Ki,"protein: Glycogen phosphorylase, muscle form, PDB entry 4mi3",75.3 µM (active)
CC[B]O,Ki,"protein: pure Acyl-homoserine lactone acylase PvdQ, PDB entry 4wks",2000 µM (active)
Cc1nn(C)cc1-c1ccn[nH]1,Ki,"protein: Catechol O-methyltransferase COMT, PDB entry 4p58",25 µM (active)
CC(C)S[C@@H]1O[C@H](CO)[C@H](O)[C@H](O)[C@H]1O,Ki,"protein: Putative lipoprotein BT2192, PDB entry 4oue",500 µM (active)
NCC1CCC(C(=O)N[C@@H](Cc2ccccc2)c2nc(-c3ccc4c(N)n[nH]c4c3)c(Cl)[nH]2)CC1 (some centres not stated),Ki,"protein: Coagulation factor XI FXIa, PDB entry 4ty7",0.0003 µM (active)
NCC1CCC(C(=O)N[C@@H](Cc2ccccc2)c2ncc(-c3ccc(C(N)=O)cc3)[nH]2)CC1 (some centres not stated),Ki,"protein: Coagulation factor XI FXIa, PDB entry 4ty6",0.03 µM (active)
N#CCC(=O)N1CCC[C@@H](n2[nH]nc3cnc4nccc4c32)C1,Ki,"protein: Tyrosine-protein kinase JAK1, PDB entry 4i5c",0.0015 µM (active)
O=C(O)C(=O)Nc1ccc(C[C@@H](c2nc3ccccc3o2)S(=O)(=O)Nc2ccc(F)cc2)cc1,Ki,"protein: Tyrosine-protein phosphatase non-receptor type 1, PDB entry 4i8n",35 µM (active)
O=c1[nH]c(=O)n([C@@H]2O[C@H](CO)[C@@H](O)[C@H](O)[C@H]2O)cc1I,Ki,"protein: Glycogen phosphorylase, muscle form, PDB entry 3t3h",1.94 µM (active)
O=c1[nH]c(=O)n([C@@H]2O[C@H](CO)[C@@H](O)[C@H](O)[C@H]2O)cc1Br,Ki,"protein: Glycogen phosphorylase, muscle form, PDB entry 3t3g",3.27 µM (active)
O=c1[nH]c(=O)n([C@@H]2O[C@H](CO)[C@@H](O)[C@H](O)[C@H]2O)cc1C(F)(F)F,Ki,"protein: Glycogen phosphorylase, muscle form, PDB entry 3t3i",17 µM (active)
O=c1[nH]c(=O)n([C@@H]2O[C@H](CO)[C@@H](O)[C@H](O)[C@H]2O)cc1Cl,Ki,"protein: Glycogen phosphorylase, muscle form, PDB entry 3t3e",1.02 µM (active)
OC[C@@H]1[C@@H](O)[C@H](O)[C@@H](O)[C@@H]1NCC1CCCCC1,Ki,"protein: Raucaffricine Glucosidase, PDB entry 3zj6",0.22 µM (active)
COCCCC[C@@H](NOCCN)c1ccc(C(F)(F)F)cc1,Ki,"protein: Transporter(delta13 mutant), PDB entry 4mm9",2.07 µM (active)
O=[N+]([O-])c1ccccc1S[C@@H]1O[C@H](CO)[C@H](O)[C@H](O)[C@H]1O,Ki,"protein: Putative lipoprotein BT2192, PDB entry 4ozo",147 µM (active)
COc1cc2c(c(OC)c1)[C@@H]1[C@H]3CCC[C@@H](C(=O)N1CC2)N3C(=O)C(=O)c1cc(OC)c(OC)c(OC)c1,Ki,"protein: Peptidyl-prolyl cis-trans isomerase FKBP5 (A19T mutation), PDB entry 4jfi",18.1 µM (active)
COc1cc(Cc2cnc(N)nc2N)cc(/C=C/C(=O)N2NCc3ccccc3[C@H]2CC(C)C)c1OC,Ki,"protein: Dihydrofolate reductase, PDB entry 4elh",0.0082 µM (active)
COc1cc(Cc2cnc(N)nc2N)cc(/C=C/C(=O)N2N=Cc3ccccc3[C@@H]2C(C)C)c1OC,Ki,"protein: Dihydrofolate reductase, PDB entry 4ele",0.0132 µM (active)
COc1cc(Cc2cnc(N)nc2N)cc(/C=C/C(=O)N2NCc3ccccc3[C@@H]2CC(C)C)c1OC,Ki,"protein: Dihydrofolate reductase, PDB entry 4elg",0.0069 µM (active)
COc1cc(Cc2cnc(N)nc2N)cc(/C=C/C(=O)N2NCc3ccccc3[C@@H]2c2ccccc2)c1OC,Ki,"protein: Dihydrofolate reductase, PDB entry 4elb",0.005 µM (active)
COc1cc(Cc2cnc(N)nc2N)cc(/C=C/C(=O)N2NCc3ccccc3[C@@H]2CCC(F)(F)F)c1OC,Ki,"protein: Dihydrofolate reductase, PDB entry 4elf",0.0094 µM (active)
CCCCCCCCCCCCCB(O)O,Ki,"protein: Acyl-homoserine lactone acylase PvdQ subunit beta, PDB entry 4m1j",0.0002 µM (active)
Cc1cc(N)ccc1O,Ki,"protein: PDE10A2, PDB entry 4llp",16 µM (active)
O=C(O)c1ccccc1C(=O)NCc1c(Cl)cccc1Sc1ccc(Cl)cc1Cl,Ki,"protein: Dehydrosqualene synthase, PDB entry 3tfp",0.34 µM (active)
